# In PubChem BioAssay (Tox21):
# “And” between values parts separate entries of the source, which are not always exact repeats. Identical values can stand only once. Inconclusive results are not listed. Entries that show only a call come without a potency. The source holds several records for some structures; these can differ, active in one and inactive in another. The source made the active and inactive calls. Unless noted, the call rests on the fitted dose curve; in most records, active means well fitted curve in the direction sought with a large enough effect in the repeat runs; inconclusive means weak or mixed curves; inactive means no such curve, though single readings can be large; an effect the other way counts as inactive or inconclusive.
# How the values were obtained:
# [1] = qHTS assay for small molecule agonists of the p53 signaling pathway (AID 651631; calls by dose curve; further: nearly all actives have a fitted effect of over 15% in size)
# Outline: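 HCT-116 cells carrying a stable p53 response element–beta-lactamase reporter were plated, rested 5 h at 37 °C, then exposed to compound in DMSO for 16 h at 37 °C; reporter activity was read as FRET substrate fluorescence after 2 h at room temperature.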
# [2] = qHTS assay for small molecules that induce genotoxicity in human embryonic kidney cells expressing luciferase-tagged ATAD5 (AID 651632); further: nearly all actives have a fitted effect of over 15% in size
# Outline: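 A rise in luciferase signal from ATAD5-tagged HEK293T cells marks genetic stress. Cells were exposed to compounds for 16 hr at 37C, 5% CO2, then luciferase was quantified after a 30 min room-temperature incubation with Amplite.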
# [3] = qHTS assay for small molecule agonists of the p53 signaling pathway - cell viability (AID 651633; calls by dose curve; further: nearly all actives have a fitted effect of over 30% in size; further: potency means the concentration at half of the fitted maximal effect)
# Outline: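 p53RE-bla cells, seeded at 4,000 per well and rested 5 h at 37 C/5% CO2, received compounds in DMSO for 16 h at 37 C. CellTiter-Glo was then added, and luminescence was read after 30 min at room temperature to gauge cytotoxicity.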
# [4] = qHTS assay for small molecules that induce genotoxicity in human embryonic kidney cells expressing luciferase-tagged ATAD5 - cell viability (AID 651634; calls by dose curve; further: nearly all actives have a fitted effect of over 25% in size)
# Outline: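 Cytotoxicity counter-readout: after 15.5 hr compound treatment at 37C, live-cell protease activity in ATAD5-luciferase HEK293T cells measured by CellTiter-Fluor fluorescence, 30 min development at 37C.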
# [5] = qHTS assay for small molecule disruptors of the mitochondrial membrane potential - cell viability (AID 720634; calls by dose curve; further: nearly all actives have a fitted effect of over 20% in size; further: potency means the concentration at half of the fitted maximal effect)
# Outline: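 Cytotoxicity was quantified from ATP content by CellTiter-Glo luminescence in the same wells as the MMP dye read-out. HepG2 (2,000 cells/well) were plated overnight and exposed to compounds for 1 hr at 37 C.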
# [6] = qHTS assay for small molecule disruptors of the mitochondrial membrane potential (AID 720635); further: potency means the concentration at half of the fitted maximal effect
# Outline: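 HepG2 cells (2,000/well) attached overnight at 37C, then took compound for 1 hr at 37C, 5% CO2. Mito-MPS dye was added for 30 min; fluorescence was read at 490/535 nm (monomers) and 540/590 nm (aggregates).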
# [7] = qHTS assay to test for compound auto fluorescence at 590 nm (red) in HepG2 cells (AID 720674)
# Outline: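 Compound auto-fluorescence is scored relative to Rose Bengal sodium, measured at 540/590 nm in live HepG2 cultures after 1 hr compound contact (37 C, 5% CO2).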
# [8] = qHTS assay to test for compound auto fluorescence at 535 nm (green) in HepG2 cells (AID 720675)
# [9] = qHTS assay to test for compound auto fluorescence at 460 nm (blue) in HEK293 cells (AID 720678)
# Outline: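 After cell attachment (4-5 hr, 37C), compounds were pinned onto HEK293 monolayers in 10% dialyzed FBS medium. The blue channel (405/460 nm) was read following overnight culture. Equivalency was calculated against triamterene.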
# [10] = qHTS assay to test for compound auto fluorescence at 590 nm (red) in HEK293 cells (AID 720679)
# Outline: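 Plates of HEK293 cells (10% dialyzed FBS) are treated with 23 nL compound or DMSO vehicle after a 4-5 hr attachment period, incubated overnight at 37C, and read for red fluorescence at 540/590nm.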
# [11] = qHTS assay to test for compound auto fluorescence at 535 nm (green) in HEK293 cells (AID 720680)
# [12] = qHTS assay to test for compound auto fluorescence at 460 nm (blue) in HEK293 cell free culture (AID 720681)
# Outline: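 Test compounds were pinned into cell-free culture medium (DMEM with 10% FBS) and fluorescence was read directly at Ex/Em 405/460 nm. Signals were expressed as fluorescence equivalents of triamterene, with DMSO vehicle as control.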
# [13] = qHTS assay to test for compound auto fluorescence at 535 nm (green) in HEK293 cell free culture (AID 720682)
# Outline: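 Read-out: 485/535 nm fluorescence intensity, calibrated against fluorescein. Medium only (DMEM + 10% FBS, no cells); test compound or DMSO vehicle added by pintool before plate reading.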
# [14] = qHTS assay to test for compound auto fluorescence at 590 nm (red) in HEK293 cell free culture (AID 720683)
# Outline: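 Tox21 10K library compounds were pinned into cell-free DMEM with 10% FBS and fluorescence was read at excitation 540 nm. Activity is expressed as Rose Bengal sodium equivalency.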
# [15] = qHTS assay to test for compound auto fluorescence at 590 nm (red) in HepG2 cell free culture (AID 720684)
# Outline: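 Ex 540 / Em 590 nm read of compound in cell-free MEM (10% FBS). Rose Bengal sodium reference.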
# [16] = qHTS assay to test for compound auto fluorescence at 460 nm (blue) in HepG2 cell free culture (AID 720685)
# Outline: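 Cell-free plates of MEM plus 10% FBS received 23 nL compound or DMSO vehicle; blue-channel (405/460 nm) intensity scored against triamterene as reference fluorophore.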
# [17] = qHTS assay to test for compound auto fluorescence at 535 nm (green) in HepG2 cell free culture (AID 720686)
# [18] = qHTS assay to test for compound auto fluorescence at 460 nm (blue) in HepG2 cells (AID 720687)
# Outline: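 Cells (2,000/well in MEM with 10% FBS) attached overnight at 37 C, then were exposed to compound or DMSO for 1 hr at 37 C, 5% CO2. Fluorescence read at Ex/Em 405/460 nm, expressed as triamterene-equivalent signal.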
# [19] = target: Glucocorticoid receptor (Homo sapiens) (UniProt P04150); assay: qHTS assay to identify small molecule agonists of the glucocorticoid receptor (GR) signaling pathway (AID 720691; active means well fitted activation curve with a large enough effect in the signal ratio in the repeat runs, not every such curve was filed as active; the % refers to the signal ratio)
# Outline: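 Agonist-mode qHTS in HeLa cells stably expressing a glucocorticoid-response-element beta-lactamase reporter. Fluorescence intensity read with FRET substrate (2 h, room temperature) after 18 h compound treatment at 37 C.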
# [20] = target: Glucocorticoid receptor (Homo sapiens) (UniProt P04150); assay: qHTS assay to identify small molecule antagonists of the glucocorticoid receptor (GR) signaling pathway (AID 720692; active means well fitted inhibition curve with a large enough effect in the signal ratio in the repeat runs, not every such curve was filed as active; the % refers to the signal ratio)
# Outline: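 Inhibition of dexamethasone-driven (5 nM final) beta-lactamase expression was measured in GRE-reporter HeLa cells over 18 h at 37C. Fluorescence was read after 2 h with the B/G FRET substrate at room temperature.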
# Chain of Glucocorticoid receptor (Homo sapiens) (P04150 whole entry, looked up): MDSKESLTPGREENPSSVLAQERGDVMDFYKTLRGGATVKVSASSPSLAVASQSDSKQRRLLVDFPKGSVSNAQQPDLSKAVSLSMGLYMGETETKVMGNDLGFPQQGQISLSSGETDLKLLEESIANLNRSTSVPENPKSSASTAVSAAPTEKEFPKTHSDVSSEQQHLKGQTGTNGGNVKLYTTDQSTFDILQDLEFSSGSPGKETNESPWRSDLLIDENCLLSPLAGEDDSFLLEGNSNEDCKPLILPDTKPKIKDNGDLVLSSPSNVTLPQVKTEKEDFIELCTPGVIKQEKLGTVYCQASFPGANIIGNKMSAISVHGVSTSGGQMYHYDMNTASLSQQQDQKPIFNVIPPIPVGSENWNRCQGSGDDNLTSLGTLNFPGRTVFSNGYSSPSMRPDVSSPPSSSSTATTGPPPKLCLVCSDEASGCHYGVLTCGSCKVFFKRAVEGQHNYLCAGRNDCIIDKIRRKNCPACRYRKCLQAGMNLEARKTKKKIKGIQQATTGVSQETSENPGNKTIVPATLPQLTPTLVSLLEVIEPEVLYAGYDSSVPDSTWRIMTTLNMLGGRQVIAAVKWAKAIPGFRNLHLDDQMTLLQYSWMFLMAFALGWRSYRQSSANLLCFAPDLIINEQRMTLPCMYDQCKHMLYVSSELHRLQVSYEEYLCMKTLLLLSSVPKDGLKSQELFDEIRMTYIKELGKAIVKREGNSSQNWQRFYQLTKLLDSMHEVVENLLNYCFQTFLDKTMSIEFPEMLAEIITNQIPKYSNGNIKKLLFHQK
Structure (SMILES),Potency [1],Potency [2],Potency [3],Potency [4],Potency [5],Potency [6],outcome [7],outcome [8],outcome [9],outcome [10],outcome [11],outcome [12],outcome [13],outcome [14],outcome [15],outcome [16],outcome [17],outcome [18],outcome [19],Potency [20]
Cc1cccc(C)c1NC(=O)CN1CCCC1=O,inactive,inactive,inactive,inactive,inactive,inactive,inactive,inactive,inactive,inactive,inactive,inactive,inactive,inactive,inactive,inactive,inactive,inactive,inactive,inactive
Cc1ccc(O)c(C)c1,inactive,inactive,inactive,inactive,inactive,inactive,inactive,inactive,inactive,inactive,inactive,inactive,inactive,inactive,inactive,inactive,inactive,inactive,inactive,inactive
Cc1ccc(N)cc1,inactive,inactive,inactive,inactive,inactive,inactive,inactive,inactive,inactive,inactive,inactive,inactive,inactive,inactive,inactive,inactive,–,inactive,–,–
Cc1ccc(N=C=O)cc1N=C=O,inactive,inactive,inactive,inactive,inactive,19.8 µM (active),inactive,inactive,inactive,inactive,inactive,inactive,inactive,inactive,inactive,inactive,inactive,inactive,inactive,inactive
C=CC(=O)OCCCCCC(C)C,inactive,inactive,inactive,inactive,inactive,inactive,inactive,inactive,inactive,inactive,inactive,inactive,inactive,inactive,inactive,inactive,inactive,inactive,–,–
Clc1cnc(Oc2ccc(Oc3ncc(Cl)cc3Cl)cc2)c(Cl)c1,inactive,inactive,inactive,inactive,inactive,10.7 µM (active) and 48.6 µM (active),inactive,inactive,inactive,inactive,inactive,inactive,inactive,inactive,inactive,inactive,–,inactive,inactive,inactive
CCOP(=S)(OCC)Oc1cc(C)nc(C(C)C)n1,inactive,inactive,inactive and 61.1 µM (active),inactive,inactive and 48.6 µM (active),inactive and 30.6 µM (active),inactive,inactive,inactive,inactive,inactive,inactive,inactive,inactive,inactive,inactive,inactive,inactive,inactive,inactive
Cl/C=C/Cl,inactive,inactive,inactive,inactive,inactive,inactive,inactive,inactive,inactive,inactive,inactive,inactive,inactive,inactive,inactive,inactive,–,inactive,inactive,inactive
Cl[C@H]1OCCO[C@@H]1Cl,inactive,inactive,inactive,inactive,inactive,inactive,inactive,inactive,inactive,inactive,inactive,inactive,inactive,inactive,inactive,inactive,–,inactive,inactive,–
COC(C)(C)CCCC(C)C/C=C/C(C)=C/C(=O)OC(C)C (centres undefined),inactive,inactive,inactive,inactive,inactive,inactive and 21.3 µM (active),inactive,inactive,inactive,inactive,inactive,inactive,inactive,inactive,inactive,inactive,inactive,inactive,–,–
Nc1cc(Cl)cc(Cl)c1,inactive,inactive,inactive,inactive,inactive,inactive,inactive,inactive,inactive,inactive,inactive,inactive,inactive,inactive,inactive,inactive,inactive,inactive,–,–
COP(=S)(OC)Oc1ccc(SC)c(C)c1,inactive,inactive,inactive,inactive,inactive and 24.3 µM (active),53.9 µM (active) and 27.3 µM (active),inactive,inactive,inactive,inactive,inactive,inactive,inactive,inactive,inactive,inactive,–,inactive,inactive,inactive
[N-]=[N+]=CC(=O)OC[C@H](N)C(=O)O,inactive,inactive,inactive,inactive,inactive,inactive,inactive,inactive,inactive,inactive,inactive,inactive,inactive,inactive,inactive,inactive,inactive,inactive,–,–
CC(C)CCCCCCOC(=O)c1ccccc1C(=O)OCCCCCCC(C)C,inactive,inactive,inactive,inactive,inactive,inactive,inactive,inactive,inactive,inactive,inactive,inactive,inactive,inactive,inactive,inactive,inactive,inactive,inactive,inactive
Nc1nc(N)nc(NC2CC2)n1,inactive,inactive,inactive,inactive,inactive,inactive,inactive,inactive,inactive,inactive,inactive,inactive,inactive,inactive,inactive,inactive,inactive,inactive,inactive,inactive
